For assay [1], the target named is ATP-dependent 6-phosphofructokinase (Trypanosoma brucei brucei) (UniProt O15648). Briefly: qHTS Assay to Find Inhibitors of T. brucei phosphofructokinase: hit validation (AID 492961).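 Note: luminescence reports ADP formed as PFK phosphorylates fructose-6-phosphate with ATP; series mostly up to about 51 µM.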 The gist of the method: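 Inhibition of parasite PFK is measured as reduced ADP formation, quantified via luciferase after ATP depletion. Assay used 0.1 mM ATP, 0.5 mM F6P, 1.25 nM enzyme, 45 min incubation.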
A general note: Quantitative high-throughput screening tests each substance at several concentrations.

A short description of assay [2]: Cytometry Cell-Based qHTS for Inhibitors of the mTORC1 Signaling Pathway in MEF cells (AID 2668).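 Note: Tsc2-/- p53-/- mouse embryonic fibroblasts stably re-expressing wild-type Tsc2; percent cells positive for phospho-rpS6 Ser235/236 relative to propidium iodide stain; series mostly up to about 38 µM.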 The gist of the method:
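Read-out: phospho-rpS6 Ser235/236 immunofluorescence normalized to propidium iodide intensity, scored as % active cells against a rapamycin (7.5 nM) threshold. Cells: Tsc2-/-, p53-/- MEFs stably expressing WT Tsc2, compound-treated 24 hrs at 37 degree Celsius.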

A short description of assay [3]: Validation screen for small molecules that induce DNA re-replication in MCF 10A normal breast cells (AID 463097). Note: nearly all actives have a fitted effect of over 60% in size. The method in brief: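 250 MCF 10A cells/well; compound pin-transferred; 48 hr, 37 C, 5% CO2; Hoechst 40 min; imaged 405/500-530 nm. Hits = more high-intensity nuclei.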
In assay [4] the target is Ubiquitin carboxyl-terminal hydrolase 2 (Homo sapiens) (UniProt O75604). Kind of assay: qHTS Validation Assay for Inhibitors of Ubiquitin-specific Protease USP2a Using CHOP2 as the Reporter (AID 463106). The method in brief:
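USP2 core (10 nM final) was preincubated with compound 30 min at RT in pH 8.0 Tris/CaCl2/beta-ME/CHAPS buffer. Ub-CHOP2 and reporter substrate (25 nM final each) were then added, with fluorescence (Ex 485/Em 531) read after 60 min. Data were normalized to NEM full inhibition and fitted to concentration-response curves.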

The target in assay [5] is DNA polymerase III PolC-type (Bacillus subtilis (strain 168)) (UniProt P13267). Kind of assay: qHTS Validation Assay for the Inhibitors of DNA Replication in Gram-Positive Bacteria (AID 485295).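 Note: reconstituted holoenzyme with PolC plus beta clamp SSB and primase; PicoGreen fluorescence of double-stranded DNA made on primed circular M13 template; series mostly up to about 57 µM.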 The gist of the method: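 PicoGreen fluorescence (ex 480–485/em 535–540 nm) reports dsDNA synthesized on ssM13Gori template with dNTPs/NTPs. Enzyme: holoenzyme rebuilt from purified PolC, beta subunit, SSB and primase. Compound preincubated before substrate addition; RT throughout.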

Assay [6] addresses Tumor susceptibility gene 101 protein (Homo sapiens) (UniProt Q99816). Briefly: qHTS Validation Assay for Iinhibitors of HIV-1 Budding by Blocking the Interaction of PTAP/TSG101 (AID 485342; calls by dose curve). The gist of the method: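 FP read-out: FITC-PTAP peptide, 50 nM final, binding Tsg101 binding domain, 10 uM final; 20 min r.t.; 10 mM HEPES pH 7.5, 0.15 M NaCl, 0.01% Tween 20, 3 mM EDTA, 0.1 mM TCEP.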

Assay [7] concerns the target Beta-2 adrenergic receptor (Homo sapiens) (UniProt P07550). Briefly: qHTS validation assay of beta-arrestin-biased ligands of beta2-adrenergic receptor (AID 485366). The method in brief:
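Tango cells (recombinant beta2-AR with recombinant beta-arrestin; recruitment releases tTA driving luciferase) were treated with compounds titrated up to 46 microM for 18 hr at 37 degrees C. Luminescence gave %Activity, and concentration-response curves were curve-classified.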

The target in assay [8] is ATP-dependent 6-phosphofructokinase (Trypanosoma brucei brucei) (UniProt O15648). Kind of assay: qHTS Validation Assay to Find Inhibitors of T. brucei phosphofructokinase (AID 485368). The settings on record: outcome: dose series up to 57.5 µM. The gist of the method:
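Compounds (up to 57 uM, titration series) were pinned into substrate buffer, then 1.25 nM PFK added; after 45 min at room temperature, ADP product was quantified by ADP-Glo luminescence and concentration-response curves fitted.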

For assay [9], the target named is Thioredoxin reductase 1, cytoplasmic (Rattus norvegicus) (UniProt O89049). Kind of assay: qHTS Assay for Substrates of Mammalian Selenoprotein Thioredoxin Reductase 1 (TrxR1) (AID 488772).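 Note: NADPH fluorescence in the first read after selenite addition and not the 8 min delta; series mostly up to about 57 µM; a drop in NADPH fluorescence below the no-compound background marks a TrxR1 substrate.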 The gist of the method: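 Quantitative HTS in Tris-HCl buffer at pH 7.5 with EDTA and Tween-20, using rat TrxR1, 400 uM NADPH and 400 uM selenite (final). A fall in initial NADPH fluorescence relative to background marked substrate behaviour.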

Assay [10] has the same target. Kind of assay: qHTS Assay for Inhibitors of Mammalian Selenoprotein Thioredoxin Reductase 1 (TrxR1) (AID 488773).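 Note: drop in NADPH fluorescence over an 8 min run after selenite addition; series mostly up to about 57 µM; nearly all actives have a fitted effect of over 40% in size.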 The gist of the method:
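Steps: enzyme (90 nM) plus NADPH (400 uM final), 5 min at ~22 deg C; compound added, 15 min; selenite (400 uM final) added; fluorescence followed for 8 min. Concentration-response curves derived from the normalized delta values.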

Assay [11] deals with Flap endonuclease 1 (Homo sapiens) (UniProt P39748). Kind of assay: qHTS Validation Assay for the Inhibitors of Human Flap endonuclease 1 (FEN1) (AID 488816). The gist of the method: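 Human FEN1 (10 nM) preincubated 15 min at room temperature with compounds, then flap DNA substrate added at 50 nM final. Fluorescence read at 0 and 15 min; concentration-response fitted with four-parameter Hill equation.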

Assay [12] has as its target M-phase phosphoprotein 8 (Homo sapiens) (UniProt Q99549). Kind of assay: qHTS Validation Assay for Inhibitors for MPP8 Chromodomain Interactions with Methylated Histone Tails (AID 488949).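 Note: AlphaScreen signal from MPP8 chromodomain bound to biotinylated H3K9me3 peptide; top concentration of the series differs between compounds; nearly all actives have a fitted effect of over 55% in size.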 The gist of the method: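 AlphaScreen read-out: streptavidin donor and nickel chelate acceptor beads (final 10 ug/mL), 30 min in the dark at RT. Complex of 50 nM MPP8 and 50 nM b-H3(1-18)K9me3 peptide had been exposed to compounds for 30 min beforehand.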

For assay [13], the target named is Chromobox protein homolog 1 (Homo sapiens) (UniProt P83916). Briefly: qHTS Validation Assay for Inhibitors of HP1-beta Chromodomain Interactions with Methylated Histone Tails (AID 488953).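 Note: loss of AlphaScreen luminescence from HP1-beta binding biotinylated H3K9me3 peptide; series mostly up to about 110 µM; nearly all actives have a fitted effect of over 50% in size.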 The gist of the method:
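50 nM HP1-beta + 50 nM biotin-H3(1-18)K9me3, PBS pH 7.4, 0.01% Tween-20, 30 min RT; compound added, 30 min RT; AlphaScreen beads 10 ug/mL final, 30 min dark; luminescence read.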

In assay [14] the target is Methanococcus maripaludis chaperonin (MmCpn) (UniProt Q6LX38). Kind of assay: High-Throughput Screening for Modulators of Cytosolic Chaperonin Activity: MmCpn Primary Screen (AID 488978). The method in brief: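 ADP formation read by HTRF Transcreener, 665/590 nm emission after 320 nm excitation. Enzyme: archaeal chaperonin at 50 nM final; substrate ATP 30 uM final; 10 min, 37C, after 5 min compound preincubation at RT.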

Assay [15] concerns the target Transient receptor potential cation channel subfamily V member 1 (Homo sapiens) (UniProt Q8NER1). Kind of assay: HTS Assay for Compounds that Act as Enhancers of the Vanilloid Receptor 1 (AID 488979). The gist of the method: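 TRPV1 cells loaded with Fluo-8 calcium dye; compound added and Ca2+ signal (ex 480/em 520 nm) followed 3 min, then capsaicin at EC20 added and read 2 more min to detect enhancement.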

In assay [16] the target is Thyrotropin receptor (Homo sapiens) (UniProt P16473). Kind of assay: qHTS Assay for Antagonists of the Thyroid Stimulating Hormone Receptor (AID 488980). Note: series mostly up to about 58 µM. The gist of the method: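 TSHR-HEK293 cells; 70 uM RO 20-1724 PDE inhibitor; compound + EC80 TSH (4 nM final); anti-cAMP cryptate antibody/cAMP-d2 in lysis buffer, 30 min RT; HTRF 665/620 nm read.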
Assay [17] deals with D(1A) dopamine receptor (Homo sapiens) (UniProt P21728). Briefly: HTS Assay for Allosteric Agonists of the Human D1 Dopamine Receptor: Primary Screen for Agonists (AID 488981). Note: potency is the fitted concentration of half-maximal effect. The method in brief:
(§1)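 Tetracycline-induced HEK293 Trex D1 cells with forced coupling to calcium, loaded with no-wash calcium dye; kinetic fluorescence read 180 s after compound addition for agonism, then a further 180 s after an EC20 dopamine challenge for potentiation.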

For assay [18] the target is unchanged. Briefly: HTS Assay for Allosteric Agonists of the Human D1 Dopamine Receptor: Primary Screen for Antagonists (AID 488983).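 Note: calcium flux response to an EC80 dopamine challenge measured with no-wash dye; nearly all actives have a fitted effect of over 65% in size.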 Note: potency is the fitted concentration of half-maximal effect. The gist of the method:
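Cells are induced with tetracycline and incubated overnight at 30 C, then loaded with calcium dye for 30 to 90 minutes at room temperature. Compound addition is followed by a 180 s read, then an EC80 dopamine addition and another 180 s read.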

Assay [19] in a line: Validation screen for small molecules that induce genotoxicity in human embryonic kidney (HEK293T) cells expressing luciferase-tagged ELG1 (AID 493106). The method in brief:
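Luminescence from an ELG1-luciferase fusion serves as the read-out, rising when genetic stress elevates ELG1 protein. HEK293T reporter cells (2,000 per well) received 23 nL compound, incubated 16 hr at 37 °C, then ONE-Glo for 30 min at room temperature.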

Assay [20] addresses D(1A) dopamine receptor (Homo sapiens) (UniProt P21728). Briefly: HTS Assay for Allosteric Agonists of the Human D1 Dopamine Receptor: Primary Screen for Potentiators (AID 488982). The method in brief:
as §1

SMILES strings stand for the structures. Results filed as inconclusive are left out. The source made the active and inactive calls. Unless noted, calls come from the whole dose curve; as a rule, active = well fitted curve in the direction sought with a large enough effect; inconclusive = small, poorly fitted or top-dose-only effect, or another doubt; inactive = no such curve, though single readings can be large; an effect the other way counts as inactive or inconclusive.

Sequence of M-phase phosphoprotein 8 (Homo sapiens) (Q99549 whole entry, looked up): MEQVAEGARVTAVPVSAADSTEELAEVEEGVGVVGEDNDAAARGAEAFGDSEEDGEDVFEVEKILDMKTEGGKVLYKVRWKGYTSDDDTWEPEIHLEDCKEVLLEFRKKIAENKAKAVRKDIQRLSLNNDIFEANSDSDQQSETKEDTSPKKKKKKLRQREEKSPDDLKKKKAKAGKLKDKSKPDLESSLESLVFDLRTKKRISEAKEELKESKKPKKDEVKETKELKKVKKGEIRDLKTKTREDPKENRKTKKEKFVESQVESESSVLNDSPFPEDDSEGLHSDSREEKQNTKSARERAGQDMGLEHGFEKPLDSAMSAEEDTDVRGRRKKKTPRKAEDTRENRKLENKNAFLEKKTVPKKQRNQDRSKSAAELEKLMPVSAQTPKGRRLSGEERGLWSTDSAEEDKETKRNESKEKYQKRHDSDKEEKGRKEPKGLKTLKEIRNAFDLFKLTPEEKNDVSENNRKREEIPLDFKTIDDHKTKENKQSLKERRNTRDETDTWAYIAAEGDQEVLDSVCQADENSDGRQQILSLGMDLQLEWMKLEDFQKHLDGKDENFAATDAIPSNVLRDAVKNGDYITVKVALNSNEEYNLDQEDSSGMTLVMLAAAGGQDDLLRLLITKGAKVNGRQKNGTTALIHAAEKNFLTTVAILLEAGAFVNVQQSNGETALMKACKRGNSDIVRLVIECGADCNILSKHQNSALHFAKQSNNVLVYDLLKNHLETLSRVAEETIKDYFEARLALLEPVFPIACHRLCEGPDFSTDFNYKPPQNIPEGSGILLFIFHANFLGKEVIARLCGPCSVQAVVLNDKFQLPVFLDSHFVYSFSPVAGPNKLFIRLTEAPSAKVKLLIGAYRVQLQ
Sequence of ATP-dependent 6-phosphofructokinase (Trypanosoma brucei brucei) (O15648 whole entry, looked up): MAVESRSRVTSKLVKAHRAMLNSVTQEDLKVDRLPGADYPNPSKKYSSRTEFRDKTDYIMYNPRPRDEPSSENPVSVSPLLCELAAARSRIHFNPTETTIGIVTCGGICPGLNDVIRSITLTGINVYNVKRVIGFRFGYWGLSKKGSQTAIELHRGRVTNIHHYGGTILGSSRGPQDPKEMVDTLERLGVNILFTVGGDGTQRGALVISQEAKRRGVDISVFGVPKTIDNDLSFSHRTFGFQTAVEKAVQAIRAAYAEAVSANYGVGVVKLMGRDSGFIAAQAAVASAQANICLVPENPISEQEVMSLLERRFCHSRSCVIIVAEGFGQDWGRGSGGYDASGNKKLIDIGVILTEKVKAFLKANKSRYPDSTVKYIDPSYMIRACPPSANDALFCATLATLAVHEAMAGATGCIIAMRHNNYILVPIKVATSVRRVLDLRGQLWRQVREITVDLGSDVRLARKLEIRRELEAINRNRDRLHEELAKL
Sequence of D(1A) dopamine receptor (Homo sapiens) (P21728 whole entry, looked up): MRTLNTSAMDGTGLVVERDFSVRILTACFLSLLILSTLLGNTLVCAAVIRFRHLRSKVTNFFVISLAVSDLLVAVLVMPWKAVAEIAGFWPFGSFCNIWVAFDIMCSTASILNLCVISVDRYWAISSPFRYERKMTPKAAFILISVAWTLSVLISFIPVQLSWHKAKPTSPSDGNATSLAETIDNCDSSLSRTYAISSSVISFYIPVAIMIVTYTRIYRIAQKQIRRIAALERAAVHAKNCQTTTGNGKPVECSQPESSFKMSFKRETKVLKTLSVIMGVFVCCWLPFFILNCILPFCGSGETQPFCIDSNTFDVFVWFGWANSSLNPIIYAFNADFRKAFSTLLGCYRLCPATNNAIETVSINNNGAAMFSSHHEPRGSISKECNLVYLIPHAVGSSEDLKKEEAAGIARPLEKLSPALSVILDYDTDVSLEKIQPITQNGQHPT
Sequence of Thioredoxin reductase 1, cytoplasmic (Rattus norvegicus) (O89049 whole entry, looked up): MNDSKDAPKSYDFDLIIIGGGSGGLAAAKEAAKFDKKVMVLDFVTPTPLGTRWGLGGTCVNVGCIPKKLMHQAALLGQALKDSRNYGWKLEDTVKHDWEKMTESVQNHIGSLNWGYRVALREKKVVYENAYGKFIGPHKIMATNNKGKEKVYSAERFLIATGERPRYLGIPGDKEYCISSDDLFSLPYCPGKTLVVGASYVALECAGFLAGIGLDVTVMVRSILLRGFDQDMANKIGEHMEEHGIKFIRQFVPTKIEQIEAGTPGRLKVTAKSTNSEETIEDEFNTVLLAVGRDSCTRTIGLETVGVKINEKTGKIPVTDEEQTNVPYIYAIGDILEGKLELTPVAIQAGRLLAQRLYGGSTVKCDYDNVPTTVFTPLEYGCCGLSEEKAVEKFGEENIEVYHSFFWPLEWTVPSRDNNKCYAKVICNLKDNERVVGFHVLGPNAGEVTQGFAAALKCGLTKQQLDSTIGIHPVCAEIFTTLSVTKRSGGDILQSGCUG
Sequence of DNA polymerase III PolC-type (Bacillus subtilis (strain 168)) (P13267 whole entry, looked up): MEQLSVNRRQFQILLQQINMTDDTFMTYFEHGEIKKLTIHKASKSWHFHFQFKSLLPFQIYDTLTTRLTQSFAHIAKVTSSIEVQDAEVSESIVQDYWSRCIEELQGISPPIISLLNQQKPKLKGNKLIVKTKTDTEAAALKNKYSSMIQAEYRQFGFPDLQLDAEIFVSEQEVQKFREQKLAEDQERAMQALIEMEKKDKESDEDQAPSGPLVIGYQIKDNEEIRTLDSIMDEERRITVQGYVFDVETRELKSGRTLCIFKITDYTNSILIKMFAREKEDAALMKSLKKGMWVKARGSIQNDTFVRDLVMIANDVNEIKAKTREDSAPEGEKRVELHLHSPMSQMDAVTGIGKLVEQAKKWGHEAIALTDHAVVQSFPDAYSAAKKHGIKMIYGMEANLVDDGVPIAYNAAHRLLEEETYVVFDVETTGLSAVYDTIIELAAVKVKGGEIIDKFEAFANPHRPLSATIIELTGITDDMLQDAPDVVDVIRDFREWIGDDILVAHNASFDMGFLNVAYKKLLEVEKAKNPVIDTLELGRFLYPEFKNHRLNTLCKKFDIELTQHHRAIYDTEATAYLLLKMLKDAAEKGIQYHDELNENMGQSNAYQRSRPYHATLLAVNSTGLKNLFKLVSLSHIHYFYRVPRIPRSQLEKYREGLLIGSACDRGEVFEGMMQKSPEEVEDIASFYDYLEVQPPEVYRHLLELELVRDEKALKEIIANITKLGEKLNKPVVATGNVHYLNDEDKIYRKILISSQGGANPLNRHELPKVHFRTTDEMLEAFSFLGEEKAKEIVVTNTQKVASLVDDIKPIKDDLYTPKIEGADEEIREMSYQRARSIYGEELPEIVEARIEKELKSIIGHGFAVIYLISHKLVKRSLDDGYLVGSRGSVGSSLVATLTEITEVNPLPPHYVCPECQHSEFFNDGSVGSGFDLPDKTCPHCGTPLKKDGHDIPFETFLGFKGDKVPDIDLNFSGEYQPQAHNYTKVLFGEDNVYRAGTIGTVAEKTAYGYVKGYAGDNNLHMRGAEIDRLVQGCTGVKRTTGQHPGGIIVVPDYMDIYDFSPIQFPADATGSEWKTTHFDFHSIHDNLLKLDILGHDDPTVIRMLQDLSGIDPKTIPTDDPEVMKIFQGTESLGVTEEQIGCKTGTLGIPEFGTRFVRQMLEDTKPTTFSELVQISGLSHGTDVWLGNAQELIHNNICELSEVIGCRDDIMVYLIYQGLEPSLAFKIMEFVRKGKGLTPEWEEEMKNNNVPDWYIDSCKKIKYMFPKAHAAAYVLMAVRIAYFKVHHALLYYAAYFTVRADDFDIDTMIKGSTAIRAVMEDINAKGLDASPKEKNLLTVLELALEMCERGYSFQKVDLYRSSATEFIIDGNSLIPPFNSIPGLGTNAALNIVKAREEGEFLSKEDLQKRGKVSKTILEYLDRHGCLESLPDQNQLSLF
Sequence of Flap endonuclease 1 (Homo sapiens) (P39748 whole entry, looked up): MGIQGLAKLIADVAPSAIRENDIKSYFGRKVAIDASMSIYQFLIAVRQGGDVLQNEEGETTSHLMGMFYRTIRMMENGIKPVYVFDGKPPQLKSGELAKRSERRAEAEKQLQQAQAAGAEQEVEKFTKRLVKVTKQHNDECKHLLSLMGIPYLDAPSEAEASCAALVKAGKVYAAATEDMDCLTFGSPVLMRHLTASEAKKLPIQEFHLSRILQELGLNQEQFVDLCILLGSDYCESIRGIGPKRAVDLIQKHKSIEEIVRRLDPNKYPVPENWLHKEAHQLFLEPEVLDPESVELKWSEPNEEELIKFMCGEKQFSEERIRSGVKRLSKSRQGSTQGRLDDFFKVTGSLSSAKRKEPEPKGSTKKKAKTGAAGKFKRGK
Sequence of Tumor susceptibility gene 101 protein (Homo sapiens) (Q99816 whole entry, looked up, the tested form may be a part): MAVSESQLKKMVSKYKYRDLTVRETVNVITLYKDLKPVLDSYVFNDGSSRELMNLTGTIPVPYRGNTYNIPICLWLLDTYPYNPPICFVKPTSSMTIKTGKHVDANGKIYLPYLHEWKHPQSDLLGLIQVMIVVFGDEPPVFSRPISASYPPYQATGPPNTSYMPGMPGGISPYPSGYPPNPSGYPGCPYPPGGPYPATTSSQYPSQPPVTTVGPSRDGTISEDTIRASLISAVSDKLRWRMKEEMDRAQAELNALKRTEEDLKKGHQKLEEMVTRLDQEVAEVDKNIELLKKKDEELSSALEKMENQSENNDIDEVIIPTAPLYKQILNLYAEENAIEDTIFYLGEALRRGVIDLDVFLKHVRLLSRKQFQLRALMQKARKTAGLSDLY
Sequence of Chromobox protein homolog 1 (Homo sapiens) (P83916 whole entry, looked up): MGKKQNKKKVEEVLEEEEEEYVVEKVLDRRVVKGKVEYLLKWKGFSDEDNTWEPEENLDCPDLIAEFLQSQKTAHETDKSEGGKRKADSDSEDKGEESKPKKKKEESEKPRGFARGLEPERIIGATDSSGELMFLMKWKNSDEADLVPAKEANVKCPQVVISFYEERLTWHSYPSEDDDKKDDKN

Regarding `CCCOc1ccc2nc(NC(=O)OC)sc2c1`, in assay [1], the call was inactive.

For `NCCCC(=O)O`, the compound was called inactive in assay [2], in assay [3], in [4], in assay [5], in [6] and in assay [7]. Also, the outcome in assay [8], in assay [9], in [10], in [11], in assay [12] and in assay [13] was inactive. The outcome in [14], in [15], in [16] and in assay [19] was inactive. For the same compound, the Potency entry in assay [17] and in assay [18] was “inactive” in each case.

Consider `C=CCNC1=C2C[C@@H](C)C[C@H](OC)[C@H](O)[C@@H](C)/C=C(\C)[C@H](OC(N)=O)[C@@H](OC)/C=C\C=C(/C)C(=O)NC(=CC1=O)C2=O`, for which the call in [1] was inactive.

In the case of `CN[C@H]1CC[C@@H](c2ccc(Cl)c(Cl)c2)c2ccccc21`, the compound was called inactive in assay [4], in assay [5], in [6], in assay [7], in [8] and in [9]. In addition, the call in [10], in assay [11], in [12], in assay [13], in [14] and in assay [16] was inactive. The result in assay [20], in [1] and in assay [19] was inactive. Further, the Potency in [17] is 11.2 µM (active); in assay [18] it was 10 µM (active).

Consider `COC1C(OC(=O)/C=C/C=C/C=C/C=C/C(=O)O)CCC2(CO2)C1C1(C)OC1CC=C(C)C` (stereo not drawn), for which the call in [1] was inactive.
